Source: PubChem BioAssay (NCATS)
Several values for one entry are separate records, joined by “and”; a condition that tells them apart may be missing. Equal values may be shown once. Inconclusive results are not listed. A call without a number means that no potency is given here. A structure can be active in one record and inactive in another. Activity calls are given as the source filed them. The call rests on the fitted dose curve; in most records, active means well fitted curve in the direction sought with a large enough effect; inconclusive means small, poorly fitted or top-dose-only effect, or another doubt; inactive means no such curve, though single readings can be large; an effect the other way counts as inactive or inconclusive.

Assays:
[1] = target: Cytochrome P450 2C9 (Homo sapiens) (UniProt P11712); assay: qHTS Assay for Inhibitors and Substrates of Cytochrome P450 2C9 (AID 883); further: nearly all actives have a fitted effect of over 60% in size; further: potency means the concentration at half of the fitted maximal effect
Procedure, shortened: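 CYP2C9 deoxyluciferin hydroxylation, 37C, 60 min with NADPH regeneration; 10nM enzyme, 100uM Luciferin-H (KM). Glo detection reagent stopped reaction; luminescence normalized to sulphaphenazole (57uM) full inhibition.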

[2] = target: Cytochrome P450 3A4 (Homo sapiens) (UniProt P08684); assay: qHTS Assay for Activators of Cytochrome P450 3A4 (AID 885); further: nearly all actives have a fitted effect of over 65% in size
Procedure, shortened: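 CYP3A4 activity: Luciferin-PPXE O-dealkylation, 25uM substrate, 200mM KPO4, RT throughout. Read-out is luciferase luminescence; higher values reflect activation.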

[3] = target: Cytochrome P450 2D6 (Homo sapiens) (UniProt P10635); assay: qHTS Assay for Inhibitors and Substrates of Cytochrome P450 2D6 (AID 891); further: nearly all actives have a fitted effect of over 60% in size; further: potency means the concentration at half of the fitted maximal effect
Procedure, shortened: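 Luminescent read-out of luciferin formed by 5 nM human CYP2D6 demethylating 30 uM Luciferin-ME EGE (Km level) over 60 min at room temperature after NADPH regeneration addition. Data normalized to full inhibition by 1.43 uM quinidine.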

[4] = target: Cytochrome P450 2C19 (Homo sapiens) (UniProt P33261); assay: qHTS Assay for Inhibitors and Substrates of Cytochrome P450 2C19 (AID 899); further: nearly all actives have a fitted effect of over 60% in size; further: potency means the concentration at half of the fitted maximal effect
Procedure, shortened: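 In 50mM KPO4, the reaction held 5nM enzyme and KM-level (10uM) Luciferin-H EGE; it ran 60 min at 37C after NADPH regeneration and a 10 min compound preincubation. Luminescence values were scaled to 57uM ketoconazole as complete inhibition.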

Cytochrome P450 2C19 (Homo sapiens), sequence (P33261 whole entry, looked up): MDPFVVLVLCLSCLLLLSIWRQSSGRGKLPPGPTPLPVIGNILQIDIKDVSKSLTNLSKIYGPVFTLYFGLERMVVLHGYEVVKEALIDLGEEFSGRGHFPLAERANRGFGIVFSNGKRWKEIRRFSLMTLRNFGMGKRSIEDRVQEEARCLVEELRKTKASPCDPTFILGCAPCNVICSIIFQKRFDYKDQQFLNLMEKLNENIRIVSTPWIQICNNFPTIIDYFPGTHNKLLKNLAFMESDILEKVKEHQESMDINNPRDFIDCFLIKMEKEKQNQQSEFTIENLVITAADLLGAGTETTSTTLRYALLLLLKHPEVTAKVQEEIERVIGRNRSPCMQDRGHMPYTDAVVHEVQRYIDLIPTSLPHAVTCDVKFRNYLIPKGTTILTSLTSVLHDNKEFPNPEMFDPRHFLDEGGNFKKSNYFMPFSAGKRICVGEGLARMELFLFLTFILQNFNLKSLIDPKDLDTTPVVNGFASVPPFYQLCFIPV
Cytochrome P450 2D6 (Homo sapiens), sequence (P10635 whole entry, looked up): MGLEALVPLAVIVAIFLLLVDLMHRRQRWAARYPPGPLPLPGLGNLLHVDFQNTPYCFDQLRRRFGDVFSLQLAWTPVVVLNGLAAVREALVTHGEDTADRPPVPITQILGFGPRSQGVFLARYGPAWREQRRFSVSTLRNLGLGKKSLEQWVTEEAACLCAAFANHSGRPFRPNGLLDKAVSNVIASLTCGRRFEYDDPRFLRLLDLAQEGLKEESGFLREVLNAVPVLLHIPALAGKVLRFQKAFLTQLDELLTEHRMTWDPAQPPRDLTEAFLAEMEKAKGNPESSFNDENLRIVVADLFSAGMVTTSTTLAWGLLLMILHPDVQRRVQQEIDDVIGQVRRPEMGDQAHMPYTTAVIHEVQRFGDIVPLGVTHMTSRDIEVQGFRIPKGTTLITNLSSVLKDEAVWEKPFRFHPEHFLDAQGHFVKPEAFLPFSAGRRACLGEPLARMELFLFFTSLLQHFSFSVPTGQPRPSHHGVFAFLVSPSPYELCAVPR
Cytochrome P450 3A4 (Homo sapiens), sequence (P08684 whole entry, looked up): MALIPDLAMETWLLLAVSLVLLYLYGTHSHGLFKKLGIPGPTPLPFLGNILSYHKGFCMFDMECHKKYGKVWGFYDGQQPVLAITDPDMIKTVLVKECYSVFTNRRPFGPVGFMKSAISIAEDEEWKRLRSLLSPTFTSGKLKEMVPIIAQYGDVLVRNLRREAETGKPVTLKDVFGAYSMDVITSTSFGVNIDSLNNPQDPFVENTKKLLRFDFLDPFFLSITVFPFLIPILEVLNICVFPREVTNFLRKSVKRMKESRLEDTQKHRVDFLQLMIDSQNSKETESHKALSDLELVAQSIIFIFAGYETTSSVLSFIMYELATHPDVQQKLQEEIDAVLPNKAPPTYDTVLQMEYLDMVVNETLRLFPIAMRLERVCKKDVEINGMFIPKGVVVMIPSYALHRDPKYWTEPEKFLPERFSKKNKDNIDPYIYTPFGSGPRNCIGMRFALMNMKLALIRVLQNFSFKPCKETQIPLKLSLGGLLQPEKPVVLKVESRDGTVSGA
Cytochrome P450 2C9 (Homo sapiens), sequence (P11712 whole entry, looked up): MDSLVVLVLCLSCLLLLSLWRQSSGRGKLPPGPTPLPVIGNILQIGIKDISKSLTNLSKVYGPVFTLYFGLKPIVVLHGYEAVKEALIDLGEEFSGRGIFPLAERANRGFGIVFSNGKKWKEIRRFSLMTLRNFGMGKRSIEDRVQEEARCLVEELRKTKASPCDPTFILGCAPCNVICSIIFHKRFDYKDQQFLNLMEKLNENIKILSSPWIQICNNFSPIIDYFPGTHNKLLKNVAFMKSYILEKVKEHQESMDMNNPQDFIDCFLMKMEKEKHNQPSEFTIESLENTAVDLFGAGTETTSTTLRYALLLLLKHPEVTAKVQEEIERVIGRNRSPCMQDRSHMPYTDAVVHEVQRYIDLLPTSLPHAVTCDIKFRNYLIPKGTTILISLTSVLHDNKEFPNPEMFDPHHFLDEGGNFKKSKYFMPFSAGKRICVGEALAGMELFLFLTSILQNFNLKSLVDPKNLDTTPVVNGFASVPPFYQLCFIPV

SMILES	Potency [1]	activity change, positive = activation [2]	Potency [3]	Potency [4]
C=CCC(O)CC1C2C(CC(O)CC=C)C3C1C3C2OC(C)(C)C (stereo not given)	inactive	-98.2% [at 11.4 µM] (inactive)	inactive	
C=C(C)C(O)/C=C/c1ccccc1OC (stereo not given)	inactive	-35.5% [at 11.4 µM] (inactive)	inactive	inactive
CCCCCCC1=Cc2cc(OC)c(OC)cc2C(C(C(C)=O)C(=O)OC)O1 (stereo not given)	inactive	-57.6% [at 11.4 µM] (inactive)	inactive	3.16 µM (active)
COC(=O)NC(/C=C/c1ccccc1)[C@]1(C(C)=O)CCCC1=O (stereo not given in full)	inactive	-41.6% [at 11.4 µM] (inactive)	inactive	
COC(=O)NC(c1cccc(C)c1)C(C(C)=O)C(=O)OC (stereo not given)	inactive	-34.6% [at 11.4 µM] (inactive)	inactive	inactive
CCCCCCC1=Cc2cc(OC)c(OC)cc2C(C2(C(=O)OCC)CCCC2=O)O1 (stereo not given)	inactive	-36.1% [at 11.4 µM] (inactive)	inactive	
CCOC(=O)OCC1OC(c2ccccc2)C=CC1Oc1cccc(N(C)C)c1 (stereo not given)	inactive	-50.1% [at 11.4 µM] (inactive)	inactive	
COC(=O)C1=C(C)N(Cc2ccccc2)[C@]23O[C@](C(=O)OC)(C(=O)N2C1c1ccccc1)C(C(=O)OC)=C3C(=O)OC (stereo not given in full)	inactive	-58% [at 11.4 µM] (inactive)	inactive	1.58 µM (active)
CCC(=O)CC(NC(=O)OC)c1ccccc1 (stereo not given)	inactive	-34.8% [at 11.4 µM] (inactive)	inactive	inactive
COC(=O)C(C(C)=O)C(NC(=O)NCc1ccccc1)c1ccccc1 (stereo not given)	inactive	-69.4% [at 11.4 µM] (inactive)	inactive	
O=Cc1ccc(OC2C=CC(C#Cc3ccccc3)OC2CO)cc1 (stereo not given)	2.51 µM (active)	-42% [at 11.4 µM] (inactive)	inactive	
CCCCCCC1=Cc2cc(OC)c(OC)cc2C(CC(=O)/C=C/OC)O1 (stereo not given)	inactive	-40.4% [at 11.4 µM] (inactive)	inactive	inactive
COC(=O)NC(c1ccccc1)C(C(=O)OC)C(=O)OC (stereo not given)	inactive	-40.4% [at 11.4 µM] (inactive)	0.0079 µM (active)	
COC(=O)C1=C(C)N(Cc2ccccc2)c2c(C(=O)OC)c(C(=O)OC)c(C(=O)OC)c(=O)n2C1c1ccccc1 (stereo not given)	inactive	-58.7% [at 11.4 µM] (inactive) and -55.1% [at 11.4 µM] (inactive)	inactive	inactive
CC(=O)Nc1ccc(C2C(C)CCC3C(=O)N4C(CCC(C)[C@@H]4c4ccc(NC(C)=O)cc4)C(=O)N32)cc1 (stereo not given in full)	inactive	-34.4% [at 11.4 µM] (inactive)	inactive	
OCC1OC(C#Cc2ccccc2)C=CC1O (stereo not given)	inactive	-40.9% [at 11.4 µM] (inactive) and -46.3% [at 11.4 µM] (inactive) and -31.2% [at 11.4 µM] (inactive)	inactive	
COc1ccc(-c2nc3c(c4c2CC(C)OC4)CN(CCC(C)C)CC3)cc1 (stereo not given)	inactive	-50.4% [at 11.4 µM] (inactive)	inactive	inactive
CC1CCC2C(=O)OC(COc3ccc(C(C)(C)C)cc3)CN2C1c1ccc(Br)cc1 (stereo not given)	inactive	-42.1% [at 11.4 µM] (inactive) and -33.2% [at 11.4 µM] (inactive)	inactive	251 nM (active) and inactive
COc1ccccc1/C=C/C1=CC2(C)CC1(C)C(c1ccccc1OC)CC2=O (stereo not given)	3.98 µM (active)	-56.9% [at 11.4 µM] (inactive)	inactive	3.16 µM (active)
C=C/C1=C/Cc2ccccc2C(C[N+](=O)[O-])C(C(=O)OC)(C(=O)OC)C1 (stereo not given)	inactive	-46.3% [at 11.4 µM] (inactive)	inactive	
COC(=O)C/C=C/C(C)C(OCc1cccc(-c2ccccc2)c1)C1CCCCC1 (stereo not given)	inactive	-35.3% [at 11.4 µM] (inactive)	inactive	inactive
CC(=O)OCC1OC(C#CCC2CCCCC2)C=CC1OC(C)=O (stereo not given)	inactive	-56.3% [at 11.4 µM] (inactive)	inactive	inactive
COc1cccc(C2C(C)CCC3C(=O)N(C)C(C(C)C)C(=O)N32)c1 (stereo not given)	inactive	-59.1% [at 11.4 µM] (inactive)	inactive	inactive
CCC/C=C/C1C(=O)C2OC2C2(OCC(CC)(CC)CO2)C1CO (stereo not given)	inactive	-53.3% [at 11.4 µM] (inactive)	inactive	
C/C=C/C1Oc2ccc(OC)cc2N2C(=O)C(C)C(OCOC)C12 (stereo not given)	inactive	-50.7% [at 11.4 µM] (inactive)	inactive	inactive
COC(=O)C1=C(C)N(Cc2ccccc2)[C@]23O[C@](C(=O)OC)(C(=O)N2C1c1ccccc1)C1C(=O)N(c2ccccc2)C(=O)C13 (stereo not given in full)	inactive	-42.8% [at 11.4 µM] (inactive) and -32.3% [at 11.4 µM] (inactive)	inactive	inactive

SMILES	Potency [1]	activity change, positive = activation [2]	Potency [3]	Potency [4]
CC1CCC2C(=O)N3C(CCC(C)[C@@H]3c3ccc(Br)cc3)C(=O)N2C1c1ccc(Br)cc1 (stereo not given in full)	3.16 µM (active)	-48.7% [at 11.4 µM] (inactive)	inactive	
C/C=C/OC(=O)NC(c1cccc(C)c1)[C@@]1(C(=O)OCC)CCCC1=O (stereo not given in full)	inactive	-48.2% [at 11.4 µM] (inactive)	inactive	
CCN1C(C)=C(C(=O)OC)C(c2ccccc2)N2C(=O)[C@@]3(C(=O)OC)O[C@@]12C1C(=O)CCCC13 (stereo not given in full)	inactive	-36.9% [at 11.4 µM] (inactive)	inactive	inactive
C=CCOC(=O)C(C(C)=O)C(NC(=O)OC)c1ccc2ccccc2c1 (stereo not given)	inactive	-46.5% [at 11.4 µM] (inactive)	inactive	0.126 µM (active)
C=CCOC(=O)C(C(=O)CC)C(NC(=O)OC)c1ccc(F)cc1 (stereo not given)	inactive	-52.3% [at 11.4 µM] (inactive)	inactive	inactive
COCOc1cc(OC)ccc1C(=O)/C=C\c1ccc2c(c1)OCO2	2.51 µM (active)	-101% [at 11.4 µM] (inactive)	3.98 µM (active)	
COC(=O)NC(c1cccs1)C(C(C)=O)C(=O)OC (stereo not given)	inactive	-34.2% [at 11.4 µM] (inactive)	inactive	
COC(c1ccccc1)C(C)C(OC)C(C)C(OC)C(C)C(C)=O (stereo not given)	inactive	-36.1% [at 11.4 µM] (inactive)	inactive	
C=CCOC(=O)C(C(C)=O)C(NC(=O)OC)c1ccco1 (stereo not given)	inactive	-42.1% [at 11.4 µM] (inactive)	inactive	
COC(=O)C1=C(C)N(Cc2ccccc2)C2=C3C(=O)N(c4ccccc4)C(=O)C3[C@@](O)(C(=O)OC)C(=O)N2C1c1ccccc1 (stereo not given in full)	inactive	-39.6% [at 11.4 µM] (inactive) and -38.9% [at 11.4 µM] (inactive)	inactive	inactive
CCOC(=O)OCC1OC(C#Cc2ccc(C)cc2C)C=CC1OC(=O)OCC (stereo not given)	inactive	-58.4% [at 11.4 µM] (inactive)	inactive	inactive
COc1ccc(OC2C(O)COC2/C=C/C#Cc2ccccc2)cc1 (stereo not given)	inactive	-57.7% [at 11.4 µM] (inactive)	inactive	inactive
C=C(C)C(O)/C=C/C=C/c1ccccc1 (stereo not given)	inactive	-32.8% [at 11.4 µM] (inactive)	inactive	inactive
CC1CCC2C(=O)OC(CN=[N+]=[N-])CN2C1c1ccc(Br)cc1 (stereo not given)	inactive and 1 µM (active)		inactive	
CCN1C(C)=C(C(=O)OC)C(c2ccccc2)N2C(=O)[C@](O)(C(=O)OC)CC(C#N)=C12 (stereo not given in full)	inactive	-38.3% [at 11.4 µM] (inactive)	inactive	inactive
C=C(C)C(O)/C=C/CCCCCCC (stereo not given)	inactive	-33.5% [at 11.4 µM] (inactive)	inactive	inactive
CC1CCC2C(=O)OC(Cc3ccccc3)CN2C1c1ccc(Br)cc1 (stereo not given)	inactive	-52.5% [at 11.4 µM] (inactive) and -47.1% [at 11.4 µM] (inactive)	inactive	316 nM (active) and 3.16 µM (active)
CCCCCCC#CC1C=CC(Oc2ccc(C=O)cc2)C(CO)O1 (stereo not given)	inactive	-35.2% [at 11.4 µM] (inactive)	inactive	3.98 µM (active)
OCC1OC(c2ccc3c(c2)OCO3)C=CC1Oc1ccc(C2CCCC2)cc1 (stereo not given)	inactive	-50.7% [at 11.4 µM] (inactive)		inactive
CC(=O)OCC1OC(C#Cc2ccc(F)cc2F)C=CC1OC(C)=O (stereo not given)	5.01 µM (active)	-91.4% [at 11.4 µM] (inactive)		2.51 µM (active)
CC12C=C(/C=C/c3ccccc3)C(C)(C1)C(c1ccccc1)CC2=O (stereo not given)	inactive	-52.8% [at 11.4 µM] (inactive)		0.794 µM (active)
C=CCC1(C)OC=Cc2nc3cc(Cl)c(Cl)cc3nc21 (stereo not given)	inactive	-59.2% [at 11.4 µM] (inactive)	inactive	3.98 µM (active)
CC12C=C(/C=C/c3ccc(C(F)(F)F)cc3)C(C)(C1)C(c1ccc(C(F)(F)F)cc1)CC2=O (stereo not given)	inactive	-39% [at 11.4 µM] (inactive)		inactive
O=C1OC(C2=CCCCC2)=NC12CC2	inactive	-40.2% [at 11.4 µM] (inactive)	inactive	inactive
CCCCC#CC1C=CC(Oc2cc(OC)c(OC)c(OC)c2)C(CO)O1 (stereo not given)	inactive	-45% [at 11.4 µM] (inactive)	inactive	inactive
COC(=O)C1=C(C)N(Cc2ccccc2)[C@]23O[C@](C(=O)OC)(C(=O)N2C1c1ccccc1)C1C(=O)N(C)C(=O)C13 (stereo not given in full)	inactive	-51.8% [at 11.4 µM] (inactive) and -36.4% [at 11.4 µM] (inactive)	inactive	inactive
